This is an account of results in the supplement of paper PMC4022240.

± gives the standard deviation.

What all share (experiment): peptide microarray binding signal (635 nm), min-max normalized on array (fraction of array maximum); higher = stronger binding
In experiment [1] the target is T1, HaloTag-ATRX ADD domain (163-292).
T1 chain: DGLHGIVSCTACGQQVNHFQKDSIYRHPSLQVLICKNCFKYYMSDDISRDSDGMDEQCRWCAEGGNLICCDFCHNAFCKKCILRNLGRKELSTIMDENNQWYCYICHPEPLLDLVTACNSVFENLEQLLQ
In a few lines: (§1)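 For each library, binding signal was taken as the triplicate-spot mean intensity and then min-max scaled. Spots of histone 13-mer peptide–cellulose conjugates on nitrocellulose, printed in triplicate with a Cy3 tracer, were probed for 1 h at 4°C with either biotin-labelled HaloTag reader fusions (10 nM to 1 μM) and streptavidin-Alexa Fluor 647 or rabbit histone antibodies (1:10,000 to 1:2,000) and anti-rabbit Alexa 647. Readout at 635 nm came from an Axon GenePix 4000B.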

Experiment [2] deals with HaloTag-ING2 PHD (mouse Ing2 200-280). In a few lines:
as §1

Experiment [3] deals with anti-H3K4me3 antibody ab8580. In a few lines: as §1
Experiment [4] addresses anti-H3K9me3 antibody ab8898. Summed up: as §1
[5] abbreviates: peptide region: H3 11-23, binder concentration: 1:2,000 dilution.
[6] abbreviates: peptide region: H3 11-23, binder concentration: 1:10,000 dilution.
The mark [7] stands for this setting: peptide region: H3 5-17, peptide modifications: H3T11ph H3K14me3, binder concentration: 1:2,000 dilution.
Where [8] appears, read: peptide region: H3 5-17, peptide modifications: H3T11ph H3K14me3, binder concentration: 1:10,000 dilution.
Setting [9] is: peptide region: H3 11-23, peptide modifications: H3K14ac, binder concentration: 1:2,000 dilution.
Where [10] appears, read: peptide region: H3 11-23, peptide modifications: H3K14ac, binder concentration: 1:10,000 dilution.
[11] abbreviates: peptide region: H3 11-23, peptide modifications: H3K14me1, binder concentration: 1:2,000 dilution.
Setting [12] is: peptide region: H3 11-23, peptide modifications: H3K14me1, binder concentration: 1:10,000 dilution.
The mark [13] stands for this setting: peptide region: H3 11-23, peptide modifications: H3K14ac H3K18me3, binder concentration: 1:2,000 dilution.
Where [14] appears, read: peptide region: H3 11-23, peptide modifications: H3K14ac H3K18me3, binder concentration: 1:10,000 dilution.

Take TGGKAPRKQLATK [H3 11-23 T G G K A P R K Q L A T K]: the “peptide microarray binding signal” value turned out to be 0.00481 ± 0.00041 in experiment [1] (peptide region: H3 11-23, binder concentration: 50 nM); 0.0154 ± 0.0015 in experiment [1] (peptide region: H3 11-23, binder concentration: 500 nM); 0.00615 ± 0.00031 in experiment [2] (peptide region: H3 11-23, binder concentration: 10 nM); 0.0175 ± 0.0019 in experiment [2] (peptide region: H3 11-23, binder concentration: 100 nM); 0.000849 ± 5.7e-05 in experiment [3] (setting [5]); 0.00097 ± 0.00013 in experiment [3] (setting [6]). The results for the “peptide microarray binding signal” value in experiment [4] (setting [5]) and in experiment [4] (setting [6]) were 0.00172 ± 0.00025 and 0.00138 ± 0.00011, respectively.
Consider QTARKSTGGKAPR [H3 5-17 Q T A R K S Tph G G Kme3 A P R], for which the “peptide microarray binding signal” value in experiment [1] (peptide region: H3 5-17, peptide modifications: H3T11ph H3K14me3, binder concentration: 50 nM) was determined as 0.00257 ± 7.4e-05; in experiment [1] (peptide region: H3 5-17, peptide modifications: H3T11ph H3K14me3, binder concentration: 500 nM) it was 0.00829 ± 0.00052; in experiment [2] (peptide region: H3 5-17, peptide modifications: H3T11ph H3K14me3, binder concentration: 10 nM), 0.00418 ± 0.00034; in experiment [2] (peptide region: H3 5-17, peptide modifications: H3T11ph H3K14me3, binder concentration: 100 nM) it was 0.00857 ± 0.0014; in experiment [3] (setting [7]) it was 0.00848 ± 0.002; in experiment [3] (setting [8]), 0.00582 ± 0.0016. Moreover, the “peptide microarray binding signal” value in experiment [4] (setting [7]) is 0.0639 ± 0.0075; in experiment [4] (setting [8]) it was 0.0181 ± 0.0023.
Consider TGGKAPRKQLATK [H3 11-23 T G G Kac A P R K Q L A T K], for which the “peptide microarray binding signal” value was determined as 0.0069 ± 0.00019 in experiment [1] (peptide region: H3 11-23, peptide modifications: H3K14ac, binder concentration: 50 nM); 0.032 ± 0.0024 in experiment [1] (peptide region: H3 11-23, peptide modifications: H3K14ac, binder concentration: 500 nM); 0.0291 ± 0.0036 in experiment [2] (peptide region: H3 11-23, peptide modifications: H3K14ac, binder concentration: 10 nM); 0.0427 ± 0.0088 in experiment [2] (peptide region: H3 11-23, peptide modifications: H3K14ac, binder concentration: 100 nM); 0.00429 ± 0.00017 in experiment [3] (setting [9]); 0.00314 ± 0.00047 in experiment [3] (setting [10]). For the same molecule, the “peptide microarray binding signal” value in experiment [4] (setting [9]) amounted to 0.00606 ± 0.00038; in experiment [4] (setting [10]), 0.00392 ± 0.00032.
Turning to TGGKAPRKQLATK [H3 11-23 T G G Kme A P R K Q L A T K], the “peptide microarray binding signal” value in experiment [1] (peptide region: H3 11-23, peptide modifications: H3K14me1, binder concentration: 50 nM) is 0.00646 ± 0.00024; in experiment [1] (peptide region: H3 11-23, peptide modifications: H3K14me1, binder concentration: 500 nM) it was 0.0181 ± 0.002; in experiment [2] (peptide region: H3 11-23, peptide modifications: H3K14me1, binder concentration: 10 nM), 0.00567 ± 0.00017; in experiment [2] (peptide region: H3 11-23, peptide modifications: H3K14me1, binder concentration: 100 nM) it was 0.0256 ± 0.0033; in experiment [3] (setting [11]) it was 0.0023 ± 0.00025; in experiment [3] (setting [12]), 0.00108. For the same molecule, the “peptide microarray binding signal” value amounted to 0.004 ± 0.00032 in experiment [4] (setting [11]) and 0.00346 ± 0.00012 in experiment [4] (setting [12]).
Regarding TGGKAPRKQLATK [H3 11-23 T G G Kac A P R Kme3 Q L A T K], the “peptide microarray binding signal” value turned out to be 0.00953 ± 0.0014 in experiment [1] (peptide region: H3 11-23, peptide modifications: H3K14ac H3K18me3, binder concentration: 50 nM); 0.00948 ± 0.00024 in experiment [1] (peptide region: H3 11-23, peptide modifications: H3K14ac H3K18me3, binder concentration: 500 nM); 0.00841 ± 0.00063 in experiment [2] (peptide region: H3 11-23, peptide modifications: H3K14ac H3K18me3, binder concentration: 10 nM); 0.0201 ± 0.0018 in experiment [2] (peptide region: H3 11-23, peptide modifications: H3K14ac H3K18me3, binder concentration: 100 nM); 0.931 ± 0.11 in experiment [3] (setting [13]); 0.499 ± 0.075 in experiment [3] (setting [14]). For the same molecule, the results for the “peptide microarray binding signal” value in experiment [4] (setting [13]) and in experiment [4] (setting [14]) were 0.0555 ± 0.018 and 0.016 ± 0.00022, respectively.
